Activity calls are given as the source filed them. Rule for the calls: active = hit-call score of the fitted dose curve at least 0.9, where 1 is the maximum; inactive = score below 0.9.
Key:
[1] = ATG_CRE_CIS: Attagene CIS-FACTORIAL HepG2 Assay for human cAMP Responsive Element (CRE) binding protein 3 (AID 2282926); details: HepG2 CRE cis-reporter, Attagene multiplexed mRNA; actives raise or lower the signal
Method in brief: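 Transfected HepG2 were treated for 24 hours, then RNA was extracted and reporter cDNA amplified with sequence-specific primers. Labelled fragments were separated by capillary electrophoresis, and the CRE signal was fitted bidirectionally with DMSO as baseline.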

[2] = target: CCAAT/enhancer-binding protein beta (Homo sapiens) (UniProt P17676); test: ATG_C_EBP_CIS: Attagene CIS-FACTORIAL HepG2 Assay for human CCAAT/Enhancer Binding Protein (C/EBP) beta (AID 2282927); details: HepG2 Attagene cis-factorial transcription factor reporter; actives raise or lower the signal
CCAAT/enhancer-binding protein beta (Homo sapiens), sequence (P17676 whole entry, looked up): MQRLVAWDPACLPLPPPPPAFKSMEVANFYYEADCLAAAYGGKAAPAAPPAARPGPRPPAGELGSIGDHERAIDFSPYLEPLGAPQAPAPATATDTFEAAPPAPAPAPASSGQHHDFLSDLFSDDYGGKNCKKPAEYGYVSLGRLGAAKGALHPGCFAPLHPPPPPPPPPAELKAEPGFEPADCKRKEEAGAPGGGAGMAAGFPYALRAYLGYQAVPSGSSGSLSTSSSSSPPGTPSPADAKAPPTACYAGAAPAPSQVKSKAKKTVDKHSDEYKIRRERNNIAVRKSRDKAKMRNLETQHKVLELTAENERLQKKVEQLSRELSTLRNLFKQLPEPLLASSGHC
Method in brief: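 Endogenous transcription factor activity in human liver HepG2 cells is inferred from induction of a CEBPB-linked reporter mRNA. Exposure lasts 24 h; activity is fitted in both directions relative to DMSO.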

[3] = ATG_CMV_CIS: Attagene CIS-FACTORIAL HepG2 Assay for human CMV (Internal Marker) (AID 2282928); details: HepG2 CMV promoter reporter, transcription factor profiling; actives raise or lower the signal;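 note: endpoint acts as a background internal control marker rather than a target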
Method in brief: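 Cell system: HepG2, transiently transfected multiple reporter units under cis promoters. Exposure: 24 h. Detection: RT-PCR, FAM labeling, HpaI digestion, capillary electrophoresis. Analysis: bidirectional, DMSO baseline.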

[4] = ATG_DR4_LXR_CIS: Attagene CIS-FACTORIAL HepG2 Assay for human Liver X Receptor (LXR), DR4 submotif (AID 2282929); details: HepG2 Attagene DR4 cis-reporter, mRNA transcription; actives raise or lower the signal
Method in brief: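 Readout: reporter transcript fluorescence after RT-PCR and capillary electrophoresis, fitted bidirectionally against DMSO controls. Human HepG2 liver cells carried transiently transfected multiplexed reporter constructs; endogenous transcription factor activity measured 24 h post-dosing.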

[5] = target: Aryl hydrocarbon receptor (Homo sapiens) (UniProt P35869); test: ATG_Ahr_CIS: Attagene CIS-FACTORIAL HepG2 Assay for human Aryl Hydrocarbon Receptor (Ahr) (AID 2282930); details: HepG2 AhR cis-factorial reporter transcription; actives raise or lower the signal
Aryl hydrocarbon receptor (Homo sapiens), sequence (P35869 whole entry, looked up): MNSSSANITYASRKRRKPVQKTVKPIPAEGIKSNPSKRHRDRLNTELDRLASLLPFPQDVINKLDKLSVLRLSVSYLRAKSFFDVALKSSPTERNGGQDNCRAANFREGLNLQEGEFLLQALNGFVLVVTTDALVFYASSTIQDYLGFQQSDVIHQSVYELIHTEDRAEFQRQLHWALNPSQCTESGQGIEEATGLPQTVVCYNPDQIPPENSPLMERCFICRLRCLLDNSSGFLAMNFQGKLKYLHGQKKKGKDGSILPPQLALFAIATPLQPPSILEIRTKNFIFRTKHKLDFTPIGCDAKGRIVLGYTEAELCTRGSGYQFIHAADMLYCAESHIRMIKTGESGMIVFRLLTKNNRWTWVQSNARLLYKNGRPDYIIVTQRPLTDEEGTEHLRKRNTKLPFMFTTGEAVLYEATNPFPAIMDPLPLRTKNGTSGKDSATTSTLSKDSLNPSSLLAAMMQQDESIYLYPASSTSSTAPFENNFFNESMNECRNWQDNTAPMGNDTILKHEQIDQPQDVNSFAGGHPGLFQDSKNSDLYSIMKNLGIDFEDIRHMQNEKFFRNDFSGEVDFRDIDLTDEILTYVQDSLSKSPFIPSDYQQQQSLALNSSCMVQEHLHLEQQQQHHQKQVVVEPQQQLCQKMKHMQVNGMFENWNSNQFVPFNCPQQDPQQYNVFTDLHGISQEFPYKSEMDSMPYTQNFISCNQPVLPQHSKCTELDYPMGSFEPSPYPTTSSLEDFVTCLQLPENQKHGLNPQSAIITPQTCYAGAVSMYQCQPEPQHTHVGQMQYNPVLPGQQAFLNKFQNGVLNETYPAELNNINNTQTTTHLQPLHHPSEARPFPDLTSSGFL
Method in brief: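 Transient MRTU transfection of HepG2 → 24 h compound exposure → total RNA, oligo(dT) RT → PCR, 6-FAM extension, HpaI cut → CE fluorescence. DMSO = baseline; bidirectional curve fit.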

[6] = ATG_AP_1_CIS: Attagene CIS-FACTORIAL HepG2 Assay for human Activator Protein 1 (AP-1) (AID 2282931); details: HepG2 Attagene cis-factorial AP-1 reporter mRNA; actives raise or lower the signal
Method in brief: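 Reporter transcripts were measured 24 h after dosing by RT-PCR and capillary electrophoresis of fluorescent fragments. Cells: HepG2 carrying transfected cis-regulated reporter constructs reading endogenous factor activity. Gain or loss fitted against DMSO.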

[7] = ATG_AP_2_CIS: Attagene CIS-FACTORIAL HepG2 Assay for human Activator Protein 2 (AP-2) (AID 2282932); details: HepG2 AP-2 cis-reporter, Attagene transcription factor profiling; actives raise or lower the signal
Method in brief: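 HepG2, transient MRTU transfection, cis-regulated reporters; 24 h compound exposure; RNA isolated, RT-PCR, 6-FAM labelling, HpaI digest, CE fluorescence. DMSO = negative control/baseline, bidirectional fit.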

[8] = ATG_BRE_CIS: Attagene CIS-FACTORIAL HepG2 Assay for human Bone Morphogenetic Protein (BMP) Response Element (BRE) (AID 2282933); details: HepG2 BMP response element reporter, Attagene transcription factor profiling; actives raise or lower the signal
Method in brief: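 A HepG2 multiplex reporter system measured inducible reporter mRNA 24 h post-dosing. Detection: RT-PCR, 6-FAM primer extension, HpaI digestion, capillary electrophoresis. Activity fitted bidirectionally relative to DMSO.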

[9] = target: Transcription factor E2F1 (Homo sapiens) (UniProt Q01094); test: ATG_E2F_CIS: Attagene CIS-FACTORIAL HepG2 Assay for human E2F Transcription Factor 1 (AID 2282935); details: HepG2 Attagene cis-reporter, E2F reporter RNA transcripts; actives raise or lower the signal
Transcription factor E2F1 (Homo sapiens), sequence (Q01094 whole entry, looked up): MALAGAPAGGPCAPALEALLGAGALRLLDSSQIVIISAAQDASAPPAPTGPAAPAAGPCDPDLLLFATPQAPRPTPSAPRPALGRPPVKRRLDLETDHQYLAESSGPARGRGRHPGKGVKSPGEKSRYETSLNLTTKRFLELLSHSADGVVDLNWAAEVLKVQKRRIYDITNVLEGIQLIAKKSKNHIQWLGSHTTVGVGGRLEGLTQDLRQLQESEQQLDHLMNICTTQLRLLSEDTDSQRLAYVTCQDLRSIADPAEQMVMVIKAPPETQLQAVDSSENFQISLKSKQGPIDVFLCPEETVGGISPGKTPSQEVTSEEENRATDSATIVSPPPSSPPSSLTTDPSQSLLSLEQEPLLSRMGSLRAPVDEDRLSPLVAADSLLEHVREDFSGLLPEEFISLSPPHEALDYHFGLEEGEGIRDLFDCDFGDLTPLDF
Method in brief: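 Cis-element reporter mRNA induction in transiently transfected HepG2, 24 h exposure. Activity fitted in both directions relative to DMSO negative control.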

[10] = ATG_E_Box_CIS: Attagene CIS-FACTORIAL HepG2 Assay for human Enhancer Box (E-box) (AID 2282936); details: HepG2 E-box cis-reporter transcription, actives raise or lower the signal
Method in brief: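 Cells: HepG2 (human liver), transient MRTU transfection. Exposure 24 h. RNA → oligo(dT) RT → PCR → 6-FAM label → HpaI → CE. Activity fitted both directions relative to DMSO.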

[11] = ATG_M_61_CIS: Attagene CIS-FACTORIAL HepG2 Assay for M61 Transcription Factor (Internal Marker) (AID 2282937); details: HepG2 Attagene CIS-FACTORIAL M61 internal marker reporter; actives raise or lower the signal
Method in brief: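 Readout: fluorescent reporter mRNA fragments resolved by capillary electrophoresis after RT-PCR. Transiently transfected human HepG2 cells carried MRTU constructs reporting endogenous TF activity; 24 h chemical exposure; gain or loss of signal fitted relative to DMSO.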

[12] = ATG_EGR_CIS: Attagene CIS-FACTORIAL HepG2 Assay for human Early Growth Response 1 (EGR1) (AID 2282938); details: HepG2 Attagene CIS-FACTORIAL EGR reporter mRNA; actives raise or lower the signal
Method in brief: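 Read-out: fluorescent reporter-mRNA fragments resolved by capillary electrophoresis after RT-PCR, 24 h post-dose in transiently transfected HepG2. Endogenous transcription-factor activity reported via cis-element-regulated reporter units; gain or loss fitted relative to DMSO.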

[13] = ATG_M_19_CIS: Attagene CIS-FACTORIAL HepG2 Assay for M19 Transcription Factor (Internal Marker) (AID 2282939); details: HepG2 Attagene CIS-FACTORIAL M19 internal marker reporter; actives raise or lower the signal
Method in brief: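 Chemical-treated HepG2 (24 h) with MRTU constructs; reporter transcripts detected by fluorescent RT-PCR fragment analysis on capillary electrophoresis. Internal background marker, DMSO as baseline.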

[14] = ATG_Ets_CIS: Attagene CIS-FACTORIAL HepG2 Assay for human Erythroblast Transformation Specific (ETS) (AID 2282941); details: HepG2 ETS cis-reporter transcription, actives raise or lower the signal
Method in brief: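 After transient cis-reporter transfection, HepG2 cells receive test chemical for 24 h. Reporter mRNA levels, measured by RT-PCR and capillary electrophoresis fluorescence, are analysed bidirectionally relative to the DMSO baseline.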

[15] = target: Hepatocyte nuclear factor 3-beta (Homo sapiens) (UniProt Q9Y261); test: ATG_FoxA2_CIS: Attagene CIS-FACTORIAL HepG2 Assay for human Forkhead box A2 (FOXA2) (AID 2282942); details: HepG2 cis-reporter transcription factor activity, 24 h; actives raise or lower the signal
Hepatocyte nuclear factor 3-beta (Homo sapiens), sequence (Q9Y261 whole entry, looked up): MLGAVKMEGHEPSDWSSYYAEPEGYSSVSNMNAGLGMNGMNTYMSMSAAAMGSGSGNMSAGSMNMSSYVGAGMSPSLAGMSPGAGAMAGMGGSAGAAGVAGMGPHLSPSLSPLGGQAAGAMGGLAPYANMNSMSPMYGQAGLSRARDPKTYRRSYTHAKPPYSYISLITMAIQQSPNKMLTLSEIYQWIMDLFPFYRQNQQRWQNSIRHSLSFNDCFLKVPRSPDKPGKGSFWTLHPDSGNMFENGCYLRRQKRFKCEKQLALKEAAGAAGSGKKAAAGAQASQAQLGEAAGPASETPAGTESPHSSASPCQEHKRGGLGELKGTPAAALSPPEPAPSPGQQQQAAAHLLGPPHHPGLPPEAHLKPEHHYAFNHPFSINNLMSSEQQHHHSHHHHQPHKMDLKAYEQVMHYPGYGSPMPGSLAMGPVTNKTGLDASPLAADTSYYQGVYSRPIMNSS
Method in brief: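 Readout: fluorescent reporter transcripts resolved by capillary electrophoresis after RT-PCR. Transiently transfected HepG2, 24 h compound exposure, endogenous TF activity at cis promoter elements. Gain or loss of signal fitted relative to DMSO.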

[16] = ATG_FoxO_CIS: Attagene CIS-FACTORIAL HepG2 Assay for human Forkhead box O (FoxO) (AID 2282943); details: HepG2 Attagene cis-reporter, FoxO element, mRNA; actives raise or lower the signal
Method in brief: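 HepG2, transient MRTU transfection (cis element, endogenous TFs). Dose 24 h. TriZol RNA → oligo(dT) RT → PCR → 6-FAM primer extension → HpaI cut → CE. Gain/loss vs DMSO.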

[17] = ATG_GATA_CIS: Attagene CIS-FACTORIAL HepG2 Assay for human GATA Binding Protein (AID 2282944); details: HepG2 GATA cis-element reporter, Attagene multiplex mRNA; actives raise or lower the signal
Method in brief: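 Transfected cis-reporter HepG2 cells were treated with chemicals for 24 hours. Total RNA was then converted to cDNA, amplified with reporter-specific primers and analysed by fluorescent capillary electrophoresis, using DMSO-treated wells as baseline.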

[18] = ATG_GLI_CIS: Attagene CIS-FACTORIAL HepG2 Assay for human Zinc Finger Protein GLI1 (AID 2282945); details: HepG2, Attagene cis-factorial reporter mRNA, GLI element; actives raise or lower the signal
Method in brief: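 Bidirectional curve fits relative to DMSO, using reporter mRNA levels from RT-PCR plus capillary electrophoresis. Cells were HepG2 transiently carrying cis-regulated reporter constructs, harvested 24 h after dosing.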

[19] = target: Retinoic acid receptor alpha (Homo sapiens) (UniProt P10276); test: ATG_DR5_RAR_CIS: Attagene CIS-FACTORIAL HepG2 Assay for human Retinoic Acid Receptor Alpha (RARE), DR5 submotif (AID 2282934); details: HepG2 Attagene cis-factorial RARE DR5 reporter, mRNA; actives raise or lower the signal;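 for AC50: reporter responds to endogenous RAR alpha beta and gamma in HepG2 not RARA alone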
Retinoic acid receptor alpha (Homo sapiens), sequence (P10276 whole entry, looked up): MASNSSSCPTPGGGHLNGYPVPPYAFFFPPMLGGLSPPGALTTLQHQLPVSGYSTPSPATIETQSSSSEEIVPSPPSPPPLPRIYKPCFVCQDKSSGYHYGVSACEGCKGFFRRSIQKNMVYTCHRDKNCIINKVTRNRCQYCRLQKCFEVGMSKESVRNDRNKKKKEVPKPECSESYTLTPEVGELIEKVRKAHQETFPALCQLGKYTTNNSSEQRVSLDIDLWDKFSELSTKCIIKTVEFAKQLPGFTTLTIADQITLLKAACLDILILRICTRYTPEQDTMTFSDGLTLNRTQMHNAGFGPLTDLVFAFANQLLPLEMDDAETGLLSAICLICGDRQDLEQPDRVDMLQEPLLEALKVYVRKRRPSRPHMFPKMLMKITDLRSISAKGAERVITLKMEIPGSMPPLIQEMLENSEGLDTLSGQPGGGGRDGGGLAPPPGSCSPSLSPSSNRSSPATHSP
Method in brief: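 Transient MRTU transfection of HepG2; 24 h compound treatment; TriZol RNA, oligo(dT) RT, PCR, FAM labelling, capillary electrophoresis. Bidirectional fit vs DMSO. Endogenous TF activity at DR5 RARE.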

[20] = ATG_ERE_CIS: Attagene CIS-FACTORIAL HepG2 Assay for Estrogen Response Element (ERE) (AID 2282940); details: HepG2 ERE cis-reporter, Attagene RNA transcript; actives raise or lower the signal
Method in brief: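 Human liver cells (HepG2) bearing transiently transfected, promoter-regulated reporter units were exposed 24 h. Reporter mRNA induction was detected by capillary electrophoresis of labelled RT-PCR products and fitted bidirectionally to DMSO.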

Measured: AC50

CC(C)[C@H](C(=O)O[C@H](C#N)c1cccc(Oc2ccccc2)c1)c1ccc(Cl)cc1
active: [4] 13.9 µM
not listed: [19] | [20]
inactive: all other assays above

COc1ccc(C(=CC(=O)N2CCOCC2)c2ccc(Cl)cc2)cc1OC
active: [1] 10.9 µM | [2] 5.02 µM | [3] 2.48 µM | [8] 11.9 µM | [12] 28.4 µM | [14] 23.2 µM
not listed: [4] | [20]
inactive: all other assays above

CCC(CC)Nc1c([N+](=O)[O-])cc(C)c(C)c1[N+](=O)[O-]
not listed: [4] | [9] | [19] | [20]
inactive: all other assays above

CCC(=NOC/C=C/Cl)C1=C(O)CC(C2CCOCC2)CC1=O (configuration not stated)
not listed: [4] | [9] | [19] | [20]
inactive: all other assays above

COP(=O)(OC)C(O)C(Cl)(Cl)Cl (configuration not stated)
active: [1] 32 µM | [2] 50 µM | [3] 22.1 µM | [6] 35.2 µM | [8] 30.1 µM | [12] 67.3 µM
not listed: [4] | [20]
inactive: all other assays above

Cc1cc(C2CC2)nc(Nc2ccccc2)n1
active: [1] 18 µM | [3] 13.1 µM | [6] 32.2 µM | [8] 33.5 µM | [19] 12.3 µM | [12] 50 µM | [20] 12.8 µM | [15] 33 µM | [16] 50 µM
not listed: [4] | [5]
inactive: all other assays above

Nc1c(Cl)cc([N+](=O)[O-])cc1Cl
active: [1] 35.1 µM | [2] 73.8 µM | [3] 50 µM | [6] 75.2 µM | [8] 36.1 µM | [20] 28.2 µM | [15] 76.1 µM
not listed: [4] | [9]
inactive: all other assays above

From PubChem BioAssay (EPA / NIEHS)
